This passage reports growth results from PubChem BioAssay (NCI).

What all share (assay): NCI-60 one-dose screen, 48 h (100 = growth as untreated, 0 = no growth, -100 = all killed)
Holding throughout (settings): 10 µM unless noted

Assay [1] relates to HCT-15 colon.
In assay [2] the test system is HT29 colon.
The test system of assay [3] is SNB-75 CNS.
Assay [4] has as its system SNB-19 CNS.
The subject of assay [5] is U251 CNS.
For assay [6], the system named is PC-3 prostate.
For assay [7], the system named is SK-MEL-5 melanoma.
For assay [8], the system named is UACC-62 melanoma.
Assay [9] concerns LOX IMVI melanoma.
The subject of assay [10] is SK-MEL-28 melanoma.
The subject of assay [11] is SK-MEL-2 melanoma.
In assay [12] the test system is EKVX NSCLC.
Assay [13] relates to SN12C renal.
Assay [14] concerns UO-31 renal.
Assay [15] deals with TK-10 renal.
Assay [16] deals with ACHN renal.
Assay [17] concerns CAKI-1 renal.
Assay [18] relates to A498 renal.
Assay [19] relates to CCRF-CEM leukemia.
Assay [20] relates to MOLT-4 leukemia.

Structures are written as SMILES. About 83,000 compounds went through this panel and 20% of them were active in at least one assay; those are over-represented in the sample as a whole.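 Treatment: one concentration, 48 hours, 96-well format. Scoring: percent growth, with anything below 10 considered active.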 A number with no mark means an inactive call. Active and inactive are the calls of the source.

Take `CCCCOc1nc2ccc(OC)cc2cc1-c1cc(-c2ccc(Cl)cc2)nc(-c2ccc(Cl)cc2)c1`: the growth was 104% in assay [1]; 104% in assay [2]; 91.2% in [3]; 93.6% in assay [4]; 102% in assay [5]; 96.9% in assay [6]. In addition, the growth in assay [7] was 102%; in assay [8], 93.5%; in assay [9], 101%; in assay [10], 104%; in assay [11] it was 103%; in assay [12], 98.2%. The growth in [13] was 101%; in assay [14], 90%; in assay [15], 104%; in [16], 96.3%; in assay [17], 104%; in [18], 83.5%. The growth was 103% in assay [19] and 113% in assay [20].

`Cc1nc(/N=C(\N)NC(=O)Nc2cccc(Cl)c2)sc1C`: the growth is 32% in [1]; 30.2% in [2]; 21.9% in assay [3]; 83.2% in [4]; 83.5% in assay [5]; 81.5% in assay [6]. Moreover, the growth in assay [7] was 80.2%; in assay [8] it was 60.5%; in assay [9], 68.8%; in assay [10] it was 69%; in [11], 72%; in assay [12], 68.3%. The growth in assay [13] is 86.4%; in assay [14] it was 84%; in assay [15] it was 111%; in [16], 78.4%; in assay [17] it was 48.6%; in assay [18], 42.4%. Further, the growth in assay [19] was 68.4%; in assay [20] it was 58.4%.

Regarding `CCOC(=O)c1c(C)nc2c(c1N)CC(=O)N2Cc1ccc(F)cc1`, the growth in assay [1] was 95.9%; in assay [2] it was 90%; in [3], 95%; in assay [4], 97.1%; in assay [5], 91.2%; in [6], 80%. Also, the growth was 92.9% in assay [7]; 90.1% in assay [8]; 93.5% in assay [9]; 111% in assay [10]; 92.6% in [11]; 94.9% in assay [12]. In addition, the growth in assay [13] is 93.2%; in assay [14], 88.6%; in [15], 97.3%; in [16] it was 95.7%; in [17], 92.9%; in assay [18] it was 64.1%. The growth was 85.3% in [19] and 85% in assay [20].

Take `c1ccc(Cc2nn3cc(-c4ccccc4)nc3s2)cc1`: the growth was 95.1% in [1]; 94.9% in assay [2]; 102% in [3]; 103% in assay [4]; 107% in assay [5]; 93.7% in [6]. The growth in assay [7] is 101%; in assay [8], 82.6%; in assay [9] it was 86.2%; in assay [10], 109%; in assay [11], 97%; in assay [12], 95.9%. The growth was 103% in assay [13]; 95.4% in [14]; 89.5% in assay [15]; 106% in [16]; 98.7% in assay [17]; 96.5% in assay [18]. Also, the growth was 102% in assay [19] and 93.9% in [20].

Turning to `CC1CN(C2CCCCC2)C(=S)N(c2ccccc2)C1=O` (stereo not given), the growth is 103% in [1]; 111% in assay [2]; 92.1% in assay [3]; 101% in assay [4]; 105% in assay [5]; 90.1% in assay [6]. For the same compound, the growth in assay [7] was 104%; in [8], 105%; in [9], 105%; in assay [10] it was 114%; in assay [11], 122%; in assay [12], 101%. For the same compound, the growth is 111% in [13]; 97.7% in [14]; 116% in [15]; 110% in assay [16]; 97.9% in [17]; 95.4% in assay [18]. Besides, the growth is 93.8% in assay [19] and 70.4% in [20].

Turning to `Cn1cc(-c2ccc3cc(-c4ccc(CC(=O)Nc5cc(C(C)(C)C)nn5C)cc4)cnc3c2)cn1`, the growth in assay [1] was 5.84% (active); in assay [2], 22.6%; in assay [3] it was 3.79% (active); in assay [4], 29.2%; in assay [5], 20.1%; in [6] it was 3.81% (active). The growth is -35.4% (active) in [7]; -16.6% (active) in [8]; 14.1% in assay [9]; 16.7% in assay [10]; -38.4% (active) in assay [11]; 23.5% in assay [12]. The growth in assay [13] was 5.18% (active); in [14] it was 1.27% (active); in assay [15], 15.8%; in [16] it was 3.05% (active); in assay [17] it was 0.564% (active); in assay [18], -18.5% (active). Moreover, the growth in assay [19] is 23%; in assay [20] it was 13.2%.

In the case of `C=C1C(=O)O[C@H]2[C@H]1CC/C(COC(=O)CCSSCCC(=O)OC/C1=C/CC[C@@]3(C)O[C@H]3[C@H]3OC(=O)C(=C)[C@@H]3CC1)=C\CC[C@@]1(C)O[C@@H]21`, the growth in [1] is -74.2% (active); in [2], -78.7% (active); in [3], 52.5%; in [4], 39.2%; in [5], -12% (active); in assay [6], -11.6% (active). Moreover, the growth in [7] was 41.7%; in assay [8] it was 36.7%; in assay [9], -75.8% (active); in assay [10], -42.8% (active); in [11], 52.4%; in assay [12], 12.6%. Besides, the growth is -45.8% (active) in assay [13]; -88.1% (active) in [14]; -33.8% (active) in assay [15]; -85.2% (active) in [16]; 20.3% in assay [17]; 72.9% in [18]. In addition, the growth in assay [19] is -23.6% (active); in [20] it was -26.8% (active).

For `COc1ccc(-c2nnc(COc3ccc(Cl)cc3Cl)o2)cc1OC`, the growth in assay [1] is 49.5%; in assay [2] it was 28.7%; in assay [3], -42% (active); in assay [4], 44.6%; in assay [5], 37.2%; in [6] it was 43.7%. Besides, the growth is 28.2% in assay [7]; 43.7% in [8]; 16.1% in [9]; 67.2% in assay [10]; 57.6% in [11]; -15.8% (active) in [12]. Moreover, the growth in assay [13] was 12.1%; in assay [14], -36.4% (active); in assay [15] it was -8.66% (active); in assay [16] it was 13.7%; in assay [17] it was 57.7%; in assay [18], 15.9%. Further, the growth in assay [19] is 29.3%; in assay [20], 54.3%.
